The text below walks through data of publication PMC7862700, “An all-to-all approach to the identification of sequence-specific readers for epigenetic DNA modifications on cytosine”.

What all share (test): DAPPL (digital affinity profiling via proximity ligation, sequencing); 10 mM Tris-HCl pH 7.5, 50 mM NaCl, 1 mM DTT, 4% glycerol, room temperature, 30 min; GST-TFs on glutathione beads, 16-mer random dsDNA library, 0.1% formaldehyde crosslink after washing; high values mean tight binding
What all share (conditions): protein: recombinant; tags: N-terminal GST; dsDNA, one strand shown

For one assay, the target named is T1, ELK1 (Homo sapiens, UniProt P19419 1-428).
T1 sequence: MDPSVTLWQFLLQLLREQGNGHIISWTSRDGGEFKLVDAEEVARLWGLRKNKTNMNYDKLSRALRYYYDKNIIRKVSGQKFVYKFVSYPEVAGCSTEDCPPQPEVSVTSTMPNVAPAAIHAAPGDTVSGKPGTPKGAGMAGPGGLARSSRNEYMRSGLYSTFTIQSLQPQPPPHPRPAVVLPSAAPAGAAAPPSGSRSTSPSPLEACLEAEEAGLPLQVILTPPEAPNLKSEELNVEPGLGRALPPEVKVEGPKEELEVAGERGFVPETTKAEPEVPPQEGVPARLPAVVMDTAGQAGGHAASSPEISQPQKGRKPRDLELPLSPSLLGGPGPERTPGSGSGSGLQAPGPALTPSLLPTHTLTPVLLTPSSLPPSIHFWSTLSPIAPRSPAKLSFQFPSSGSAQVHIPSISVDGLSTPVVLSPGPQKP
In a few lines:
(§1)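 A tag-only sample was pooled with DNA-barcoded human transcription factors that had been expressed in yeast as GST fusions and captured on glutathione beads. The pools were incubated for 30 min at room temperature with 200 nmole of a random double-stranded 16-mer DNA library in Tris/NaCl/DTT/glycerol buffer, then washed, crosslinked with 0.1% formaldehyde, proximity-ligated (BsaI/T4 ligase, 1 h, 37 °C), PCR-amplified and sequenced on an Illumina NextSeq500. Binding signal is each hexamer's read frequency for a factor divided by its frequency for the tag-only sample.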

In another assay the target is T2, GABPA (Homo sapiens, UniProt Q06546 1-454).
T2 sequence: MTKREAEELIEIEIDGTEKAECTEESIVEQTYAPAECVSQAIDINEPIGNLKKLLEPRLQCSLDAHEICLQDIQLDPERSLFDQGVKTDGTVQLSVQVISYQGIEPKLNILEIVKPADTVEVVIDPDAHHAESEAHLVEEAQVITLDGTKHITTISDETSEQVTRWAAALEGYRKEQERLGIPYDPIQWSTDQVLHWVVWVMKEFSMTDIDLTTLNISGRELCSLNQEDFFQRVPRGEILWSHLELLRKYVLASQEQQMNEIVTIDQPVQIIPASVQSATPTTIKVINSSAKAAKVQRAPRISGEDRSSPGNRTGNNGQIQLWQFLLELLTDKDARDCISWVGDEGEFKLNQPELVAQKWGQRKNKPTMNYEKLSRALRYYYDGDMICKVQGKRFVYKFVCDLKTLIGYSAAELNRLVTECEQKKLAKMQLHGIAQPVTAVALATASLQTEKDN
In a few lines:
as §1

A further assay addresses T3, ERG (Homo sapiens, UniProt P11308 1-479).
T3 sequence: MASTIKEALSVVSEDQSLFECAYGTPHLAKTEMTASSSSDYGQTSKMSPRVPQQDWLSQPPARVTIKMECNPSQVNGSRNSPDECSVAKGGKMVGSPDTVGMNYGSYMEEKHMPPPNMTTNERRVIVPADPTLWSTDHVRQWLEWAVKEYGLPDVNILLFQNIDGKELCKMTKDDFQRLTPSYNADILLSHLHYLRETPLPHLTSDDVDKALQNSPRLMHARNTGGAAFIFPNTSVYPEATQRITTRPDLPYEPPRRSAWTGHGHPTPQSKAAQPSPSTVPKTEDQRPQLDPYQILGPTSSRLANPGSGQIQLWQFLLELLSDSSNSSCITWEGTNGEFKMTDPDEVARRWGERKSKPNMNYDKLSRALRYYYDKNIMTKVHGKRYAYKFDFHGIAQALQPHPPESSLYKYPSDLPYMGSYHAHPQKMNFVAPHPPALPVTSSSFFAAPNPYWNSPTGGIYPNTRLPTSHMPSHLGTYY
In a few lines: as §1

A further assay concerns the target ELF1 (Homo sapiens, UniProt P32519 1-619). The method, boiled down: as §1
The next assay concerns the target T4, EHF (Homo sapiens, UniProt Q9NZC4 1-300).
T4 sequence: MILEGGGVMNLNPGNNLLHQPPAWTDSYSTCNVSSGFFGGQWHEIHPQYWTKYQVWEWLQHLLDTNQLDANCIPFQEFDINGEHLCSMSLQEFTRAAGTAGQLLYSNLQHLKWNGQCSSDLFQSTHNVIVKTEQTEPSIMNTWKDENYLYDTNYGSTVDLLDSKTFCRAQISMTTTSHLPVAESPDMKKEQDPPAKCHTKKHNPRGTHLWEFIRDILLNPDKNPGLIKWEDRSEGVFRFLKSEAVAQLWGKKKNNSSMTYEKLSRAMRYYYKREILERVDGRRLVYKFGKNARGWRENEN
In a few lines: as §1

Another assay deals with SPIB (Homo sapiens, UniProt Q01892 1-262). In a few lines:
as §1

A further assay addresses T5, ELK3 (Homo sapiens, UniProt P41970 1-407).
T5 sequence: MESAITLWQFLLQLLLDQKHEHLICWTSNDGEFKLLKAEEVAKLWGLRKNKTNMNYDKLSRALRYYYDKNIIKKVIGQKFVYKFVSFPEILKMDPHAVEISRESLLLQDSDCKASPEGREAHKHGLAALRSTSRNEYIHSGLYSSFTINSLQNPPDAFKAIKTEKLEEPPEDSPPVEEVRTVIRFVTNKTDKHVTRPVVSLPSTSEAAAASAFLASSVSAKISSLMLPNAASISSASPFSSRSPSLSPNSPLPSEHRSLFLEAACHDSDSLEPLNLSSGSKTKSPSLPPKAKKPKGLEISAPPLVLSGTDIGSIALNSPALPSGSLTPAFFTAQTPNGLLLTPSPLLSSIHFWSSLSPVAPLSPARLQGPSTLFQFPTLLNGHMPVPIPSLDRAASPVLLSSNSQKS
The method, boiled down: as §1

A further assay has as its target ETV5 (Homo sapiens, UniProt P41161 1-510). The method, boiled down:
as §1

The next assay concerns the target ELF4 (Homo sapiens, UniProt Q99607 1-663). In a few lines: as §1
The next assay concerns the target T6, ELF3 (Homo sapiens, UniProt P78545 1-371).
T6 sequence: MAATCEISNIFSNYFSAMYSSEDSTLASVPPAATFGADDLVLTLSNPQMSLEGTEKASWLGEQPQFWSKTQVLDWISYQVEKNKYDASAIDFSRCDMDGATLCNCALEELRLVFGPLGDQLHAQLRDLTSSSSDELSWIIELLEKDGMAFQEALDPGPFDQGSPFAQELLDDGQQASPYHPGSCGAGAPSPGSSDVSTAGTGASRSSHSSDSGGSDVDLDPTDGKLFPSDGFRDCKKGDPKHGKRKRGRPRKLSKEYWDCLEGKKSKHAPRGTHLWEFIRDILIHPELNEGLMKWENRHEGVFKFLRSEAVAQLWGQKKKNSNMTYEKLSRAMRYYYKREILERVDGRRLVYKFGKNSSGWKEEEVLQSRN
The method, boiled down:
as §1

The target of a further assay is ETV1 (Homo sapiens, UniProt P50549 1-477). In a few lines:
as §1

In the next assay the target is T7, ERF (Homo sapiens, UniProt P50548 1-548).
T7 sequence: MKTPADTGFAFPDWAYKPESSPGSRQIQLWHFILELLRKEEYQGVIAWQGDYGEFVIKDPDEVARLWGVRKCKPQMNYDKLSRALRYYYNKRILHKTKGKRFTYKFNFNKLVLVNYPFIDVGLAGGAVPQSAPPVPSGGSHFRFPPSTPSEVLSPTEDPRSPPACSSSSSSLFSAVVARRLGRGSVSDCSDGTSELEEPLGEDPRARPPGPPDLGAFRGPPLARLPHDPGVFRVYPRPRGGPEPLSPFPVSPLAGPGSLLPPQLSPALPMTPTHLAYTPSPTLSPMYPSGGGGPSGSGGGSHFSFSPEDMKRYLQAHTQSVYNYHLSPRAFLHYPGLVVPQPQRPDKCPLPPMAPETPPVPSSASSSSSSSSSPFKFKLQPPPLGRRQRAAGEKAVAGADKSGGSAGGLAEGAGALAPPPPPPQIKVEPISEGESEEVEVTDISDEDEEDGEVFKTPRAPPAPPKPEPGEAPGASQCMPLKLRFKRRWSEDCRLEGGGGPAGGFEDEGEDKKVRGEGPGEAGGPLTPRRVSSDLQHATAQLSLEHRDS
The method, boiled down: as §1

The next assay addresses T8, ETV3L (Homo sapiens, UniProt Q6ZN32 1-361).
T8 sequence: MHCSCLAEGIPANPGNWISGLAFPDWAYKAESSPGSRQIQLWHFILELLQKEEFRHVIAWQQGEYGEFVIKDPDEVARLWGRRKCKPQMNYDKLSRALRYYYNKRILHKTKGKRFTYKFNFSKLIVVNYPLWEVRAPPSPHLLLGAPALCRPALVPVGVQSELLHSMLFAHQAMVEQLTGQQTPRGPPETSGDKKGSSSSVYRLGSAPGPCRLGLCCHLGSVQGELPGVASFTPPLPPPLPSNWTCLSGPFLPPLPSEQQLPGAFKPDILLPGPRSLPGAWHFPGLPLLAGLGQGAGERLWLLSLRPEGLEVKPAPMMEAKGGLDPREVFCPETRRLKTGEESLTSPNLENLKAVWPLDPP
The method, boiled down: as §1

The next assay addresses T9, ETS2 (Homo sapiens, UniProt P15036 1-469).
T9 sequence: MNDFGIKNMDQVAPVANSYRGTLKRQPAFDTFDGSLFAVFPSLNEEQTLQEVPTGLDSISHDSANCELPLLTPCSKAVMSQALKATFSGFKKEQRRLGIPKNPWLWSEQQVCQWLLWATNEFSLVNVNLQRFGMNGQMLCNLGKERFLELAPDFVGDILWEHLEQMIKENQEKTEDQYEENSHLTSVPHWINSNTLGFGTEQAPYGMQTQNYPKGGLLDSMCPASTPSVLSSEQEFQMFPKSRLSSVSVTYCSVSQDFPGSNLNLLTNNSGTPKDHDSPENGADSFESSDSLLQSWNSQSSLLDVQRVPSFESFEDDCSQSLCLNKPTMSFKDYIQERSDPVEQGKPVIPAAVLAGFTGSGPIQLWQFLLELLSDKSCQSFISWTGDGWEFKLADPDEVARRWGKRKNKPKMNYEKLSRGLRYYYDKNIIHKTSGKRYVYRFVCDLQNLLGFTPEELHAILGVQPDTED
The method, boiled down: as §1

The target in a further assay is T10, SPDEF (Homo sapiens, UniProt O95238 1-335).
T10 sequence: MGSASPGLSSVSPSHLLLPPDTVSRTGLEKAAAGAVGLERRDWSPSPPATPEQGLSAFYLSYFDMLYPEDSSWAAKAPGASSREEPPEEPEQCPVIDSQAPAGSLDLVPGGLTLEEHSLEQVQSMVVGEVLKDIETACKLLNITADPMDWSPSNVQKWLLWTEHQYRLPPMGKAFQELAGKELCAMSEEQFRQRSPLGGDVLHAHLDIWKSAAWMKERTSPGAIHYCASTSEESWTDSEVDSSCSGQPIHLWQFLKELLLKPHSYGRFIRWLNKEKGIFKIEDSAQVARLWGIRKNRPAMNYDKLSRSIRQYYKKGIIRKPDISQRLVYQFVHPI
In a few lines: as §1

Another assay addresses T11, ETV7 (Homo sapiens, UniProt Q9Y603 1-341).
T11 sequence: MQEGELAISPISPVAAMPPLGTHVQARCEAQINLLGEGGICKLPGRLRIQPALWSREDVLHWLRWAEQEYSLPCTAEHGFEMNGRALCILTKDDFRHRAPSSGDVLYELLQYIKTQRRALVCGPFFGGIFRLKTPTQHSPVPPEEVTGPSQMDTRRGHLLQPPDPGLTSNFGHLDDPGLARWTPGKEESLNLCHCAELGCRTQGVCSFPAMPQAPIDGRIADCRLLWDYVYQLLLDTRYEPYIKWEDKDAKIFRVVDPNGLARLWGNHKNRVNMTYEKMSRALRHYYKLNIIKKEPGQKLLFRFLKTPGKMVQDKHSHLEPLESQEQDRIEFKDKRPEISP
In a few lines:
as §1

Another assay addresses T12, ETV3 (Homo sapiens, UniProt P41162-2 1-143).
T12 sequence: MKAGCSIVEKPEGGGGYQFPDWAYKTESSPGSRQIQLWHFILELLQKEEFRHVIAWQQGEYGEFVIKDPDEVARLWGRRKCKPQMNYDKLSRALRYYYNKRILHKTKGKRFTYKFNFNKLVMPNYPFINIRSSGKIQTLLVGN
In a few lines:
as §1

The target in a further assay is ETV6 (Homo sapiens, UniProt P41212 1-452). The method, boiled down: as §1
Sequence of ETV6 (P41212 whole entry): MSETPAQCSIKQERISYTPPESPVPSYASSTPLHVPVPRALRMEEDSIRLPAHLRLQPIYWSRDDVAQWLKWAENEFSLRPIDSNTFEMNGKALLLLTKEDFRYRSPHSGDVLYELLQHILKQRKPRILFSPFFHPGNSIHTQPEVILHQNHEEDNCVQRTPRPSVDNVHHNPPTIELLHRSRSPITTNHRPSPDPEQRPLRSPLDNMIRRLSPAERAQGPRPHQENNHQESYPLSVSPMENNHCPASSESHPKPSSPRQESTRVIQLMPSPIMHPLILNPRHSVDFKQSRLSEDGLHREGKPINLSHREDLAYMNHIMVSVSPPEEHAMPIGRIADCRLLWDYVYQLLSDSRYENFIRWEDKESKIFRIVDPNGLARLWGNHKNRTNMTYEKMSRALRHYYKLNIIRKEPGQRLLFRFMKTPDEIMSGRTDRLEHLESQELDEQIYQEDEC

Sequence of ELF4 (Q99607 whole entry): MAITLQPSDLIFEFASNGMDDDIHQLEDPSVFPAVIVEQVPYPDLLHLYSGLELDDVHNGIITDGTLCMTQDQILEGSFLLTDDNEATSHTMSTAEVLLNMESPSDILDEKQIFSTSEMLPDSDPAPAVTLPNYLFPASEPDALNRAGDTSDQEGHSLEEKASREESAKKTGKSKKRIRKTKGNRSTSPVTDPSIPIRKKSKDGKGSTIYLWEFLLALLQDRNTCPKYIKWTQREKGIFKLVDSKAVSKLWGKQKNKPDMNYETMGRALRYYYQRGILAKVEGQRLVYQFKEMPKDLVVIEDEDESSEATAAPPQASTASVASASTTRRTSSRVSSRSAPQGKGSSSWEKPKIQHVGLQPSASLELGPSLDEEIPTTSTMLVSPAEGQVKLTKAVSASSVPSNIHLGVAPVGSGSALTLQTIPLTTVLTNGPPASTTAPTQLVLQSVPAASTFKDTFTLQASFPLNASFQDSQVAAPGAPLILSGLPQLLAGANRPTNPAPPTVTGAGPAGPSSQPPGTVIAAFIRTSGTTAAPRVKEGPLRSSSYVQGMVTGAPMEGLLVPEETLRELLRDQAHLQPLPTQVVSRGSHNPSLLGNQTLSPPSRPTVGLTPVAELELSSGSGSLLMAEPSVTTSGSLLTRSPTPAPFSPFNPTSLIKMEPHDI
Sequence of ETV5 (P41161 whole entry): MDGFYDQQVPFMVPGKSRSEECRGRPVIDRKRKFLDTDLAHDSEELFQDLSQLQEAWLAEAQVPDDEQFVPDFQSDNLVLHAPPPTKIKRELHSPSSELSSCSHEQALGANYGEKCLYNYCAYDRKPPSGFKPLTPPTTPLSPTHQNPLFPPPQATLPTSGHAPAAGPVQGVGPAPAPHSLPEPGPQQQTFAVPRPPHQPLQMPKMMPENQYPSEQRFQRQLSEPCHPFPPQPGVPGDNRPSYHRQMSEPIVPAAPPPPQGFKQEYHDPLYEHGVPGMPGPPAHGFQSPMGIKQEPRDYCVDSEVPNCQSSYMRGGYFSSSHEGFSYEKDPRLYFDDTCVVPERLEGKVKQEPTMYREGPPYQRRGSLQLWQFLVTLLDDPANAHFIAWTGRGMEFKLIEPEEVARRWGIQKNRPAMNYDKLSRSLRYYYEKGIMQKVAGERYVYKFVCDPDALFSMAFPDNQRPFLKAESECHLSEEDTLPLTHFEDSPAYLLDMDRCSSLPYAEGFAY
Sequence of ETV1 (P50549 whole entry): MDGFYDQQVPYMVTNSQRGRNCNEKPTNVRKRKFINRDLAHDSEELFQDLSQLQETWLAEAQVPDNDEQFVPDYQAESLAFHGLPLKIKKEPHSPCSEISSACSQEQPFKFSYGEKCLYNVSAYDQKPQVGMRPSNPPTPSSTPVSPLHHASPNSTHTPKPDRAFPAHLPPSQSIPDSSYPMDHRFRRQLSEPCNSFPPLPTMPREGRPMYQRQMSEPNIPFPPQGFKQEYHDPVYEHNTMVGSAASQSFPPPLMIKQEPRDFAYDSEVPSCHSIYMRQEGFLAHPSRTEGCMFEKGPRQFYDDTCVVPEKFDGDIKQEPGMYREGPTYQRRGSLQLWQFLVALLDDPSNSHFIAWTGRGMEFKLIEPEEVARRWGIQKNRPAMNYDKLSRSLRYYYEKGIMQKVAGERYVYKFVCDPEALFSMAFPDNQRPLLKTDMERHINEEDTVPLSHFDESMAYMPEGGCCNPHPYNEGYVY
Sequence of SPIB (Q01892 whole entry): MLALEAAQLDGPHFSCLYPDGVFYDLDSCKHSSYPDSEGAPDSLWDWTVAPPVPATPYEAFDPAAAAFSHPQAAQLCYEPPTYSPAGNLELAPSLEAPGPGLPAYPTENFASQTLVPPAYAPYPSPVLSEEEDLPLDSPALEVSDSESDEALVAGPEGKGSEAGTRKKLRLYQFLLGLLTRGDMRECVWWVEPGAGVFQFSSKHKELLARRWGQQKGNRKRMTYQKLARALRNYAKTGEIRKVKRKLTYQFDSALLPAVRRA
Sequence of ELF1 (P32519 whole entry): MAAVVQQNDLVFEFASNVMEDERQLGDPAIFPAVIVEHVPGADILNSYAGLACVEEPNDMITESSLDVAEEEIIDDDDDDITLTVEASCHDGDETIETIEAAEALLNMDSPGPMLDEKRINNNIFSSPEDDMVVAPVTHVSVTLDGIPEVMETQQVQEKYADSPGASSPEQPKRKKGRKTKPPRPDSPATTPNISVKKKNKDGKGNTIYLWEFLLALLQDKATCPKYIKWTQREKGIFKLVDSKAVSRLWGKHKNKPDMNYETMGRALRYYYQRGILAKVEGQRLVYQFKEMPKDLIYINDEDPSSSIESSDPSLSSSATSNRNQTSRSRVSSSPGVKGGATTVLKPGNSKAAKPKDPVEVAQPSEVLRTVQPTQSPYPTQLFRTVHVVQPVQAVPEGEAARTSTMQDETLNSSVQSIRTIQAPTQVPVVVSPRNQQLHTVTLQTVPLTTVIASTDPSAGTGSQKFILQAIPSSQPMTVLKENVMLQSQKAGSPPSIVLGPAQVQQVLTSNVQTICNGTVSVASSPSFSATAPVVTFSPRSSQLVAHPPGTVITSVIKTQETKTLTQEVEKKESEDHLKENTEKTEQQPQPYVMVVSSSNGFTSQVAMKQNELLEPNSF

As to GACCGG, the binding signal is 1.11 fold enrichment (6-mer frequency, TF over GST control) with ELK1; 1.02 fold enrichment (6-mer frequency, TF over GST control) in the assay with GABPA; 1.31 fold enrichment (6-mer frequency, TF over GST control) in the assay with ERG; 1 fold enrichment (6-mer frequency, TF over GST control) with ELF1; 1.06 fold enrichment (6-mer frequency, TF over GST control) with EHF; 1.07 fold enrichment (6-mer frequency, TF over GST control) with SPIB. The binding signal in the assay with ELK3 was 1.23 fold enrichment (6-mer frequency, TF over GST control); with ETV5, 1.12 fold enrichment (6-mer frequency, TF over GST control); with ELF4 it was 1.03 fold enrichment (6-mer frequency, TF over GST control); in the assay with ELF3, 1.14 fold enrichment (6-mer frequency, TF over GST control); with ETV1, 1.21 fold enrichment (6-mer frequency, TF over GST control); with ERF, 1.06 fold enrichment (6-mer frequency, TF over GST control). The binding signal with ETV3L is 1.08 fold enrichment (6-mer frequency, TF over GST control); with ETS2, 1.07 fold enrichment (6-mer frequency, TF over GST control); in the assay with SPDEF it was 1.19 fold enrichment (6-mer frequency, TF over GST control); with ETV7 it was 1.06 fold enrichment (6-mer frequency, TF over GST control); with ETV3 it was 1.09 fold enrichment (6-mer frequency, TF over GST control); with ETV6, 1.03 fold enrichment (6-mer frequency, TF over GST control).
